PubChem BioAssay AID2016 (NMMLSC, 2009)
Screen size: about 330,000 compounds; about 1,700 (0.52%) were called active.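 The calls were made as follows: active = GFP response versus DMSO above a set limit, roughly screen mean plus 3 SD (cut at about 180% in these data); inconclusive = fewer than 70 cells counted for a yeast strain; inactive = the rest.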 The entries come from a sample that favours actives as a whole.

Test: modulators of MEP2-GFP levels in yeast, primary screen, S. cerevisiae, multiplex flow cytometry, MLPCN library (AID 2016);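 also: median GFP fluorescence of the barcode-gated MEP2-GFP cells per well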
Settings: S. cerevisiae MEP2-GFP strain, 3 h, at 10 µM, stronger effect = higher value, 100% = DMSO control level
In the case of Cc1cccc(NC(=O)c2cccc(C(=O)Nc3cccc(C)c3C)n2)c1C, the GFP response vs DMSO is reported as 181% [may fluoresce violet] (active).
In the case of CC(=O)Nc1ccc(Nc2nc3c(S(=O)(=O)c4ccc(C)c(C)c4)nnn3c3ccccc23)cc1, the GFP response vs DMSO is reported as 103% (inactive).
With COCCNc1nc2nonc2nc1N1CCCC1c1nccs1 (stereo not given) the GFP response vs DMSO was 90.4% (inactive).
With O=C(CN1C(=O)c2cccnc2Oc2ccc(Cl)cc21)Nc1ccc(F)cc1 the GFP response vs DMSO was 105% (inactive).
With CCOCCn1c(-c2ccccc2)nc2ccccc21 the GFP response vs DMSO was 236% [may fluoresce violet] (active).
In the case of Cc1cc(C)c2nc(N(CCN(C)C)C(=O)/C=C/c3cccs3)sc2c1, the GFP response vs DMSO is reported as 110% (inactive).
In the case of O=C1/C(=C\Nc2ccccc2)CCN1c1ncccn1, the GFP response vs DMSO is reported as 127% (inactive).
With O=[N+]([O-])c1ccc(N2CCN(S(=O)(=O)c3ccc4ccccc4c3)CC2)cc1NCc1ccco1 the GFP response vs DMSO was 91.1% (inactive).
For COc1c(C)c2c(c(O)c1C/C=C(\C)CCC(=O)O)C(=O)OC2, the GFP response vs DMSO was 297% [may fluoresce violet] (active).
In the case of CC(NC(=S)NC1CCCCC1)C(c1ccccc1)N1CCOCC1 (stereo not given), the GFP response vs DMSO is reported as 99.2% (inactive).
In the case of O=C(Nc1ccc(F)cc1)C1CCCN(S(=O)(=O)c2ccc(-n3cnnn3)cc2)C1 (stereo not given), the GFP response vs DMSO is reported as 106% (inactive).
With O=C(CC(n1cncn1)C(Cl)(Cl)Cl)c1ccc([N+](=O)[O-])cc1 (stereo not given) the GFP response vs DMSO was 91.9% (inactive).
For CCSc1sc(CC)cc1C=O, the GFP response vs DMSO was 210% [may fluoresce violet] (active).
For Cc1cccc[n+]1CC(=O)c1ccccc1, the GFP response vs DMSO was 113% (inactive).
In the case of CCC(=O)c1cc(F)ccc1OCC(=O)Nc1ccc2c(c1)OCCO2, the GFP response vs DMSO is reported as 104% (inactive).
With O=C1C2N=NN(CC(=O)N3N=C(c4cccc5ccccc45)CC3c3ccccc3)C2C(=O)N1c1ccccc1 (stereo not given) the GFP response vs DMSO was 299% [may fluoresce violet] (active).
With COc1ccc(Cn2c(C)c(C)c(C#N)c2NC(=O)Nc2ccc(F)cc2)cc1 the GFP response vs DMSO was 99.5% (inactive).
In the case of CCCCc1c(O)nc2n(c1=O)CCS2, the GFP response vs DMSO is reported as 92.6% (inactive).
With O=C(CNC(=O)c1ccccc1)Oc1ccc([N+](=O)[O-])cc1 the GFP response vs DMSO was 109% (inactive).
In the case of CN1CCN(C(=O)Cn2c(C(F)(F)F)nc3ccccc32)CC1, the GFP response vs DMSO is reported as 103% (inactive).
In the case of CCCN1C(=O)C(NC(C)=O)c2cc(OC)ccc21 (stereo not given), the GFP response vs DMSO is reported as 107% (inactive).
For N#Cc1cccc(NC(=O)COC(=O)c2ccccc2C(=O)c2ccc(Cl)c([N+](=O)[O-])c2)c1, the GFP response vs DMSO was 112% (inactive).
With CCc1ccccc1NC(=O)CSc1nnc([C@@H](NC(=O)OC(C)(C)C)C(C)C)o1 the GFP response vs DMSO was 88.8% (inactive).
For COc1ccc(-c2nc3ccccc3c(=O)n2CCc2ccc(O)cc2)cc1, the GFP response vs DMSO was 103% (inactive).
With C=CCC[C@@H](Cc1ccc(F)cc1)C(=O)O[C@H](CNC(=O)[C@H](CC=C)CC(=O)N(CCO)Cc1ccccc1)c1ccccc1 the GFP response vs DMSO was 104% (inactive).
For CCOC(=O)c1cnc(SCC(=O)NCc2ccco2)nc1N, the GFP response vs DMSO was 222% (active).
In the case of CCOc1ccc(NS(=O)(=O)c2ccc(C(=O)NCC(c3ccccc3OC)N3CCCC3)cc2)cc1 (stereo not given), the GFP response vs DMSO is reported as 102% (inactive).
With Cc1c(C#N)c(NC(=O)c2ccccc2)n(Cc2ccccc2)c1C the GFP response vs DMSO was 93.8% (inactive).
For FC(F)(F)Oc1ccc(-c2cn3cccnc3n2)cc1, the GFP response vs DMSO was 471% [may fluoresce violet] (active).
With O=C(CC1SC(N2CCOCC2)=NC1=O)Nc1ccccc1F (stereo not given) the GFP response vs DMSO was 91.9% (inactive).
In the case of CCOc1ccc(C(C(=O)NC2CCCC2)N(C(=O)c2snc(C(N)=O)c2N)C2CCCC2)cc1 (stereo not given), the GFP response vs DMSO is reported as 113% (inactive).
With Clc1ccc(CN2CCCCCC2)cc1Cl the GFP response vs DMSO was 111% (inactive).
In the case of O=C(Nc1ccc(N2CCOCC2)c(Cl)c1)c1ccc(S(=O)(=O)N2CCOCC2)cc1, the GFP response vs DMSO is reported as 95.7% (inactive).
In the case of CCOc1ccc2nc(N(CCCN(C)C)C(=O)c3ccc(C(=O)c4ccccc4)cc3)sc2c1, the GFP response vs DMSO is reported as 104% (inactive).
With Cc1cc(C=O)c(C)n1-c1ccc(NC2CCCCC2)c([N+](=O)[O-])c1 the GFP response vs DMSO was 101% (inactive).
For Cn1c(=O)n(C)c(=O)n(CC(=O)N2CCCCC2)c1=O, the GFP response vs DMSO was 95.9% (inactive).
With COc1ccccc1C(=O)COC(=O)COc1ccc(C#N)cc1 the GFP response vs DMSO was 114% (inactive).
In the case of Cc1cc2cc3c(cc2nc1SCC(=O)Nc1c(C)cccc1C)CCC3, the GFP response vs DMSO is reported as 94.7% (inactive).
For CCOC(=O)c1sc2nc(C)nc(SCC(N)=O)c2c1C, the GFP response vs DMSO was 105% (inactive).
For O=c1c(-c2cccc(Cl)c2)c[nH]n1-c1ccccc1, the GFP response vs DMSO was 193% [may fluoresce violet] (active).
For Cc1ccc(C(=O)N2CC(=O)Nc3ccccc32)o1, the GFP response vs DMSO was 101% (inactive).
With CCN(Cc1cc2cc(C)ccc2[nH]c1=O)S(=O)(=O)c1ccccc1 the GFP response vs DMSO was 97.6% (inactive).
With CC(C)(C)C(=O)/C(C#N)=C/c1ccc(O)cc1 the GFP response vs DMSO was 95.4% (inactive).
With CCOC(=O)C1CCN(C(=O)Cc2c(C(=O)O)[nH]c3ccccc23)CC1 the GFP response vs DMSO was 105% (inactive).
For CC(=O)Nc1ccc(NC(=O)CS(=O)(=O)c2cn(CC(=O)N3CCCCC3)c3ccccc23)cc1, the GFP response vs DMSO was 95.1% (inactive).
With CC1CC(NC(=O)/C(C#N)=C/c2ccc[nH]2)CC(C)(C)C1 (stereo not given) the GFP response vs DMSO was 90.7% (inactive).
For O=C(NNS(=O)(=O)Cc1ccccc1)c1ccc([N+](=O)[O-])cc1, the GFP response vs DMSO was 796% [may fluoresce violet] (active).
For Cc1ccc(N(C(=O)CNC(=O)c2ccco2)C(C(=O)NC2CCCC2)c2ccncc2)cc1 (stereo not given), the GFP response vs DMSO was 359% [may fluoresce violet] (active).
For COc1ccc2cc1Oc1ccc(cc1)C[C@H]1c3cc(c(OC)cc3CCN1C)Oc1c(O)c(OC)cc3c1[C@H](C2)N(C)CC3, the GFP response vs DMSO was 99.2% (inactive).
With CCOC(=O)C1CCN(c2c(Nc3cc(C)cc(C)c3)c(=O)c2=O)CC1 the GFP response vs DMSO was 115% (inactive).
For CCOC(=O)c1nnn(-c2nonc2-n2cccc2)c1CN1CCOCC1, the GFP response vs DMSO was 92.2% (inactive).
With O=C(c1ccco1)N(Cc1nc2ccccc2c(=O)[nH]1)C1CCCC1 the GFP response vs DMSO was 271% [may fluoresce violet] (active).
For O=C(O)c1cccc2c1C(=O)N(C1CCCC1)C2, the GFP response vs DMSO was 97.4% (inactive).
In the case of COc1ccc(/C=C/CN2CCN(Cc3ccc(C)cc3)C(CCO)C2)cc1 (stereo not given), the GFP response vs DMSO is reported as 104% (inactive).
With Cc1cccn2c(=O)c3cc(C(=O)NCC4CCCO4)c(=N)n(Cc4ccc(F)cc4)c3nc12 (stereo not given) the GFP response vs DMSO was 92.2% (inactive).
